Test results: paper PMC5540273 (PLoS ONE, 2017)

System: TYK2(JH2domain-pseudokinase)
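Further: kd values determined as follow-up on hits from a single-replicate KINOMEscan panel screen.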

SMILES | Kd [nM]
Cc1csc(-c2nc(Nc3ccncc3)c3ccccc3n2)n1 [GW869640] | 530
COc1ccc2nc(-c3cccc(C)n3)nc(Nc3ccncc3)c2c1 [GSK204919] | 2000
Nc1ncnc2[nH]c(-c3ccccc3)nc12 [AH5015] | 96

System: ULK3

SMILES | Kd [µM]
COc1cc(Nc2nccc(N3CCC(NC(=O)Nc4cc(C)ccc4C)C3)n2)cc(OC)c1OC (stereo not shown) [GSK1379762] | 4.3
COc1ccc(CNC(=O)NC2CCN(c3ccnc(Nc4cc(OC)c(OC)c(OC)c4)n3)C2)cc1 (stereo not shown) [GSK1379748] | 0.55
COc1ccccc1-c1ccc2c(NC(=O)C3CC3)n[nH]c2n1 [SB-711239] | > 10

System: T1, VPS34
T1 construct: gene PIK3C3

SMILES | Kd [nM]
CS(=O)(=O)c1ccc(-c2c(-c3ncn[nH]3)sc(N3CCOCC3)c2C#N)cc1 | 110
Cc1cccc(-c2nc(-c3ccc(S(C)(=O)=O)cc3)sc2-c2ccnc(NCCc3ccccc3)c2)c1 | 8400
Cc1c(Cn2ccn3c(=O)cc(N4CCOCC4)nc23)cccc1C(F)(F)F [GSK2289044] | 64
Cc1nnc(-c2ccc3occ(-c4ccc(S(C)=O)cc4)c3c2)[nH]1 (stereo not shown) | 62
O=c1cc(N2CCOCC2)nc2n(Cc3cccc(Cl)c3Cl)ccn12 [GSK2286295] | 2.1

System: T2, YSK4
T2 construct: gene MAP3K19

SMILES | Kd [nM]
Cc1cc(-c2ccc3c(c2)CC[C@@H](N[C@@H](C)c2ccccc2)C3)cnc1N.Cl [GW412617] | 2400
O=C(O)COc1ncnc2cc(-c3ccc4[nH]ncc4c3)sc12 | 20
O=C(Nc1ccccc1)Nc1cccc(Oc2ccc3nccn3n2)c1 | 270
Cc1ccc(NC(=O)Nc2cccc(Cl)c2)cc1-c1ccc(C(=O)Nc2ccncc2)cc1 [GSK1398468] | 61
Cn1ccc2ncnc(Oc3ccc(NC(=O)Nc4ccccc4)cc3)c21 | 170
O=C(Nc1n[nH]c2nc(-c3nccs3)c(Br)cc12)C1CC1 [SB-742251] | 210
Nc1ncnc2[nH]c(-c3ccccc3)nc12 [AH5015] | 270
NC(=O)c1nnc2ccccc2c1N | 300
